Laboratory results taken from PubChem BioAssay (Tox21).
Records with an inconclusive call do not appear. Entries that show only a call come without a potency. The source made the active and inactive calls. The call rests on the fitted dose curve; in most records, active means well fitted cell-killing curve with a large enough effect in the repeat runs; inconclusive means weak or mixed curves, or effect the other way; inactive means no such curve, though single readings can be large or run the other way.

Experiment: qHTS assay for small molecule activators of the heat shock response signaling pathway - cell viability counter screen (AID 743209); further: nearly all actives have a fitted effect of over 50% in size
Settings: HSE-bla HeLa viability, CellTiter-Glo luminescence, 5 h; series mostly up to 62.6 µM
Description: U.S. Tox21 Program National Center for Advancing Translational Sciences [NCATS] NIH Chemical Genomics Center [NCGC] U.S. Environmental Protection Agency [EPA] National Institutes of Environmental Health Sciences [NIEHS] National Toxicology Program [NTP] U.S. Food and Drug Administration [FDA] Tox21 Assay Overview: Various chemicals, environmental and physiological stress conditions may lead to the activation of heat shock response/ unfolded protein response (HSR/UPR). There are three heat shock transcription factors (HSFs) (HSF-1, -2, and -4) mediating transcriptional regulation of the human HSR. To identify the compounds that activate HSR signaling, HSE-bla HeLa cell line (Invitrogen, Carlsbad, CA, USA) containing a beta-lactamase reporter gene under the control of the heat shock response elements was used to screen Tox21 10K compound library. The cytotoxicity of the Tox21 compound library against the HSE-bla HeLa cell line was tested in parallel by measuring the cell viability using CellTiter-Glo assay (Promega, Madison, WI) in the same wells.
Tox21 Assay Protocol Summary: The CellSensor HSE-bla HeLa cells (Invitrogen, Carlsbad, CA, USA) were dispensed at 1500 cells/6uL/well into 1536-well black wall/clear bottom plates using a Multidrop combi (Thermo Fisher Scientific, Waltham, MA) dispenser. After the assay plates were incubated at 37 C and 5% CO2 overnight, 23 nL of compounds dissolved in DMSO, positive controls or DMSO only was transferred to the assay plate by a Pintool station (Kalypsys, San Diego, CA). The plates were incubated at 37 C for 5 h. After 1 uL of LiveBLAzerTM B/G FRET substrate was added using a Flying Reagent Dispenser (FRD, Beckman Coulter, Indianapolis, IN, USA), the plates were incubated at room temperature for 2.5 h, and fluorescence intensity was measured by an Envision plate reader (PerkinElmer, Shelton, CT). For cell viability readout that measures cytotoxicity, 3 ul/well of CellTiter-Glo reagent was added into the assay plates using a FRD. After 30 min incubation at room temperature, the luminescence intensity in the plates was measured using a ViewLux (PerkinElmer) plate reader.
With `CCc1c2c(nc3ccc(OC(=O)N4CCC(N5CCCCC5)CC4)cc13)-c1cc3c(c(=O)n1C2)COC(=O)[C@]3(O)CC` the Potency was “inactive”. In the case of `CC(=N\O)/C(C)=N/O`, the Potency is reported as “inactive”. In the case of `N#C[C@@H]1C[C@@H]2C[C@@H]2N1C(=O)[C@@H](N)C12CC3CC(CC(O)(C3)C1)C2`, the Potency is reported as “inactive”. In the case of `CO/N=C1\CN(c2nc3c(cc2F)c(=O)c(C(=O)O)cn3C2CC2)CC1CN` (stereo not given), the Potency is reported as “inactive”. With `CC[C@@H]([C@H](C)O)n1ncn(-c2ccc(N3CCN(c4ccc(OC[C@@H]5CO[C@@](Cn6cncn6)(c6ccc(F)cc6F)C5)cc4)CC3)cc2)c1=O` the Potency was “inactive”. With `Cc1cc(C(=C2C=CC(=Nc3ccc(S(=O)(=O)O)cc3S(=O)(=O)O)C=C2)c2ccc(Nc3ccc(S(=O)(=O)O)cc3)cc2)ccc1N` the Potency was “inactive”. For `CN(C)C(=O)Nc1ccc(Oc2ccc(Cl)cc2)cc1`, the Potency was “inactive”. For `CC(=O)Nc1ccccc1C`, the Potency was “inactive”. With `Cc1ccccc1N1C(=O)c2cc(S(N)(=O)=O)c(Cl)cc2NC1C` (stereo not given) the Potency was “inactive”. In the case of `CCCCCCCCCOC(C)=O`, the Potency is reported as “inactive”. In the case of `COCc1c(C(C)C)nc(C(C)C)c(/C=C/[C@@H](O)C[C@@H](O)CC(=O)O)c1-c1ccc(F)cc1`, the Potency is reported as “inactive”. With `[O]=[Bi]` the activity change, negative = cytotoxicity was 0.948% [at 5.95 µM] (inactive). In the case of `CCCOC(=O)c1ccc(N)cc1`, the Potency is reported as “inactive”. For `CC1(C)C2=CCCC(C)(C)[C@]23CC[C@H]1C3`, the Potency was “inactive”. With `NC(=O)Cn1c(=O)cc(CCN2CCN(c3nccc4sccc34)CC2)c2ccc(F)cc21` the Potency was “inactive”. With `CCCC(=O)O[C@]1(C(=O)COC(=O)CC)CC[C@H]2[C@@H]3CCC4=CC(=O)CC[C@]4(C)[C@H]3[C@@H](O)C[C@@]21C` the Potency was “inactive”. In the case of `OCCSc1ccccc1`, the Potency is reported as “inactive”. With `CC1=C(/C=C/C(C)=C\C=C\C(C)=C\C(=O)O)C(C)(C)CCC1` the Potency was “inactive”. With `CCCCCCCCSCCO` the Potency was “inactive”. In the case of `CC(=O)[C@H]1CC[C@H]2[C@@H]3C=CC4=CC(=O)CC[C@@]4(C)[C@@H]3CC[C@]12C`, the Potency is reported as “inactive”. In the case of `CCOC(=O)N1CCC(n2c(=O)[nH]c3cc(Cl)ccc32)CC1`, the Potency is reported as “inactive”. In the case of `CC(=O)CC(c1ccc([N+](=O)[O-])cc1)c1c(O)c2ccccc2oc1=O` (stereo not given), the Potency is reported as “inactive”. With `CC1=CC(=O)CC(C)(C)C1(O)/C=C/C(C)=C\C(=O)O` (stereo not given) the Potency was “inactive”. For `COc1cc2[nH]c(=O)[nH]c(=O)c2cc1OC`, the Potency was “inactive”. With `CC(COc1ccc(C(C)(C)C)cc1)OS(=O)OCCCl` (stereo not given) the Potency was “inactive”. With `CCCc1c(OCCCOc2ccc(OCC(=O)O)cc2)ccc(C(C)=O)c1O` the Potency was “inactive”. For `CC(=O)OCC(=O)[C@H]1CC[C@H]2[C@@H]3CCC4=CC(=O)CC[C@]4(C)[C@H]3CC[C@]12C`, the Potency was “inactive”. In the case of `CC1CC(=O)NN=C1c1ccc(NCC(C)(C)NCC(O)COc2cc(Cl)ccc2C#N)cc1` (stereo not given), the Potency is reported as “inactive”. With `O=Cc1c(Cl)cccc1Cl` the Potency was “inactive”. In the case of `CCn1nc(C)c2c1C(=O)NCC(c1ccc(O)cc1)=N2`, the Potency is reported as “inactive”. In the case of `CCCCOC(=O)CCS`, the Potency is reported as “inactive”. For `CN1CCN(c2c(F)cc3c(=O)c(C(=O)O)cn4c3c2OCN4C)CC1`, the Potency was “inactive”. In the case of `CCC(Cc1ccccc1)(C(=O)c1ccc(N2CCOCC2)cc1)N(C)C` (stereo not given), the Potency is reported as “inactive”. With `O=C(CCCN1CCN(c2ccc(F)cc2)CC1)NC1c2ccccc2CSc2ccccc21` (stereo not given) the Potency was “inactive”. With `CNC(=S)NC` the Potency was “inactive”. With `O=C1NCCN1` the Potency was “inactive”. With `CC1CN(c2cc3c(cc2F)c(=O)c(C(=O)O)cn3-c2ccc(F)cc2F)CCN1` (stereo not given) the activity change, negative = cytotoxicity was -28.5% [at 5.95 µM] (inactive). With `C[C@]12CCC(=O)C=C1C=C[C@@H]1[C@@H]2CC[C@@]2(C)[C@H]1CC[C@@]21CCC(=O)O1` the Potency was “inactive”. For `O=[N+]([O-])c1cccc(S(=O)(=O)NCCNS(=O)(=O)c2cccc([N+](=O)[O-])c2)c1`, the Potency was “inactive”. With `Nc1ccc(C(=O)OCCCOC(=O)c2ccc(N)cc2)cc1` the Potency was “inactive”.
